The panel holds about 83,000 compounds, 20% with a hit somewhere; the sample as a whole holds those more often.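 Values shown are percent growth following 48 h exposure of cells in 96-well plates to a single concentration of compound; below 10 was considered active.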 Active and inactive are the calls of the source.
System: 786-0 renal
Assay: NCI-60 one-dose screen, 48 h (100 = growth as untreated, 0 = no growth, -100 = all killed)
Conditions: 10 µM unless noted

Structure (SMILES) | growth
CCCc1nn(C)c2c(=O)[nH]c(-c3cc(S(=O)(=O)N4CCN(C)CC4)ccc3OCC)nc12 | 98.5% (inactive)
O=C(/C(=N/O)S(=O)(=O)c1ccccc1)c1cccs1 | 99.8% (inactive)
Cc1ccccc1-c1cc(Cc2ccccc2O)c(=O)[nH]n1 | 98.9% (inactive)
O=C(CSc1nc2c(n1Nc1ccccc1)-c1ccccc1SC2)Nc1nc(-c2ccc(Cl)cc2)cs1 | 71.5% (inactive)
CCOc1cc(C(C)(C)C)ccc1C1=N[C@H](c2ccc(Cl)cc2)[C@H](c2ccc(Cl)cc2)N1C(=O)N1CCN(CC#Cc2cccc3c2CN([C@@H]2CCC(=O)NC2=O)C3=O)CC1 | 43.8% (inactive)
Nc1ccc(S(=O)(=O)Nc2ncccn2)cc1 | 107% (inactive)
CC(=O)n1c2ccccc2c2ccccc21 | 90.8% (inactive)
O=C1C(Cl)=C(N=Nc2c(Cl)c(O)c3ccccc3c2O)C(=O)c2ccccc21 | 98.4% (inactive)
NC(N)=NN=c1c(=O)c2ccccc2c1=O | 108% (inactive)
O=C(Nc1ccccc1Cl)c1cnc2ccc(C3CCNCC3)cn12 | 52.8% (inactive)
CC12CCC3C(CCC4CC(=O)/C(=C\O)CC43C)C1CCC(=O)O2 (stereo not given) | 92.5% (inactive)
Oc1[nH]c2ccc(Cl)cc2c1/C=c1/ccc2c(c1)N=C(c1ccc(C(F)(F)F)cc1)N=2 | 16.7% (inactive)
O=C(c1ccccc1)c1ccccc1Cl | 98.8% (inactive)
N#Cc1c(N2CCOCC2)nc2sc3cc(Cl)ccc3n2c1=N | 95.3% (inactive)
O=C1CCCN1C1CCN(Cc2cc3ccccc3[nH]c2=O)c2ccccc21 (stereo not given) | 85.2% (inactive)
